Rows were chosen to be rich in hits. Some 0.86% of all compounds tested hit in one or more screens of this group.
NS1 function inh = qHTS Assay for Inhibitors of Influenza NS1 Protein Function; AID 2326, 2010; hit rate 0.4% among 270,000; Potency, µM (highest dose often 46.1 µM), for the others: at the top dose activity, positive = more growth; calls by dose curve; note: actives are rising curves; nearly all actives have a fitted effect of over 50% in size
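A cell-based growth assay was used: compounds that relieve NS1-induced slow growth of budding yeast raise OD600. Assay medium was yeast nitrogen base with ammonium sulphate and -URA supplement, pH 6.0, with 2% galactose.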
AmpC inh no detg = qHTS Inhibitors of AmpC Beta-Lactamase (assay without detergent). AID 485341, 2010. Potency, µM (series often up to 57.1 µM), for the others: at the top dose activity change, negative = inhibition, usual class: inhibitors. hit rate 0.52% among 330,000. P00811. AmpC nitrocefin hydrolysis, absorbance 480 nm, 0.0001% Triton;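 note: plate controls were no compound for no effect and no enzyme for full effect; nearly all actives have a fitted effect of over 20% in size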
Target sequence (P00811 whole entry, looked up): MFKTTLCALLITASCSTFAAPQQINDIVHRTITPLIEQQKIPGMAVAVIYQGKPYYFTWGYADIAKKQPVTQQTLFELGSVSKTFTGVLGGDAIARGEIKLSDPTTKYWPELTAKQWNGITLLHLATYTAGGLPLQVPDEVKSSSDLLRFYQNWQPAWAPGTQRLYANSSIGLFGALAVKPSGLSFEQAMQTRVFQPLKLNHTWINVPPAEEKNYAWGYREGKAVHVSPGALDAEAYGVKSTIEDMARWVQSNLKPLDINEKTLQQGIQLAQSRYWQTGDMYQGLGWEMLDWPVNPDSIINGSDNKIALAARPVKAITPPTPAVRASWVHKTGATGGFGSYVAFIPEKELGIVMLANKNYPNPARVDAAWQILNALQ
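20 mM phosphate pH 7.0 + 0.01% (detergent screen) or 0.0001% Triton X-100; 5.3 nM AmpC reagent; cpd preinc 15 min RT; nitrocefin (800 uM stock) to start; A480 q20 s × 4 min; Activity was normalised to no-enzyme and no-compound control wells.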
AMA1 RON2 block = qHTS for Inhibitors of AMA1-RON; Towards Development of Antimalarial Drug Lead: Primary Screen. Potency, µM (titrated, usually from 58.2 µM), for inactives: at the highest dose activity change, negative = inhibition, actives largely listed as inhibitors. AlphaScreen AMA1-biotinylated RON2 peptide binding. hit rate 0.2% among 360,000;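 note: 0% = vehicle wells and -100% = peptide control; nearly all actives have a fitted effect of over 45% in size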
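AMA1 (3D7) with his tag at 25 nM final met compounds first, then biotinylated RON2 peptide at 25 nM; detection used donor plus acceptor beads, 10 µg/mL apiece, read by AlphaScreen after 30 min at room temperature.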
AmpC detergent = qHTS Inhibitors of AmpC Beta-Lactamase (assay with detergent) | P00811 | Potency, µM (highest dose often 114 µM), for the others: top-dose activity change, negative = inhibition, usual class: inhibitors | hit rate 0.041% among 370,000 | AmpC hydrolysis of nitrocefin, absorbance 480 nm, 0.01% Triton;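 note: 0% = no-compound wells and -100% = no-enzyme wells; nearly all actives have a fitted effect of over 25% in size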
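AmpC (5.3 nM in the dispensed reagent) in 20 mM phosphate pH 7.0 with 0.01% (detergent screen) or 0.0001% Triton X-100 was preincubated with compounds for 15 min at room temperature. Nitrocefin was then added from an 800 uM solution, and hydrolysis was followed at 480 nm.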
* = called active by the depositor; ? = inconclusive; / = not tested or not shown; ! = not active in a repeat; [ ] = remark or other dose. Unless noted, calls come from the whole dose curve; as a rule, active = well fitted curve in the direction sought with a large enough effect; inconclusive = small, poorly fitted or top-dose-only effect, or another doubt; inactive = no such curve, though single readings can be large; an effect the other way counts as inactive or inconclusive. Potency is the fitted concentration of half-maximal effect.

SMILES	NS1 function inh	AmpC inh no detg	AMA1 RON2 block	AmpC detergent
CCn1c(=S)sc2c(=O)n(CC(=O)Nc3ccc(Cl)cc3)c(C)nc21	10%	7.1µM*	-7%	-3%
Cc1ccc(C)c(NC(=O)CN(C)C(=O)c2ccccc2OCc2c(C)noc2C)c1	/	4%	-2%	2%
Cc1ccc(Nc2cc(C(=O)NC3CCCC3)c3ccccc3n2)cc1C	/	/	/	1%
COc1ccc2c(c1)C1(Nc3ccccc3-c3nc4ccccc4n31)C(=O)N2 (stereo not given)	-41%	20µM*	-4%	-10%
Cc1ccc(NN2C(=O)C=CC2=O)cc1	6%	-9%	0%	-14%
O=C(OCC(=O)C12CC3CC(CC(C3)C1)C2)c1ccc(O)cc1	/	-27%	-7%	/
CN(C)c1ccc2c(c1[N+](=O)[O-])Cc1ccccc1-2	/	/	10µM*	/
CC(=O)CSc1nc2ccccc2s1	-7%	-21%	18%	-2%
Fc1ccc(CSc2nncn2NC/C=C/c2ccccc2)cc1	-4%	7.1µM*	-18%	0%
Cn1c(NC(=O)c2ccccc2F)cc(=O)n(C)c1=O	6%	-10%	9%	8%
CC1Oc2cc3c(-c4c(O)cc(O)c5c(O)c6c(cc45)OC(C)C(C)C6=O)c(O)cc(O)c3c(O)c2C(=O)C1C (stereo not given)	18%	22µM*	-15%	?
Cc1cccc(CN2CCN(C(=O)c3cccc4ccccc34)CC2)c1	-25%	65%	?	?
COc1ccc2c(CC(=O)OCC(=O)Nc3ccc(C)cc3)coc2c1	/	-33%	-8%	-14%
O=[N+]([O-])c1ccc(Nc2ccccc2)cc1	-29%	-31%	9%	-8%
O=c1cc(-c2ccccc2)oc2cc(O)c(O)c(O)c12	/	-30%	-17%	/
Nc1ccc(O)c2c1C(=O)c1ccccc1C2=O	3%	-12%	7.1µM*	0%
COc1ccc(/C=N/NC(=S)Nc2ccccc2)cc1COc1ccc(F)cc1F	23%	18µM*	15%	-3%
CSc1ccc(C(=O)C2CCCN(Cc3cc4ccccc4[nH]3)C2)cc1 (stereo not given)	-2%	-29%	32µM*	-1%
O=C(NC1CCCCC1)C1c2ccccc2OCC(=O)N1Cc1ccco1 (stereo not given)	/	/	40%	/
CCCCCc1cc(=O)oc2c(C(CCN3CCCC(C)C3)c3ccc(N(C)C)cc3)c(OC)cc(OC)c12 (stereo not given)	?	122%	14µM*	1%
CCCCNC(=O)Oc1c(Br)cc2sc(=O)oc2c1Br	-72%	?	/	45µM*
O=C1/C(=C\c2ccc(O)c(O)c2)N=C2CCCCCN12	-4%	-25%	0%	5%
Cc1ccc(C=C2C(Cl)=C(Cl)C(Cl)=C2Cl)cc1	8%	16µM*	?	-1%
CC(=O)Nc1ccc(NC(=O)C(C)Oc2ccc(Cl)cc2Cl)cc1 (stereo not given)	-33%	7%[2.29 µM]	-3%	-2%
COc1ccc(OCCNc2c([N+](=O)[O-])c(=O)oc3ccccc23)cc1	/	28µM*	-7%	?
SMILES	NS1 function inh	AmpC inh no detg	AMA1 RON2 block	AmpC detergent
Cc1ccc(NC(=S)Nc2cccnc2)c(S(=O)(=O)N2CCCCC2)c1	/	14µM*	51%	-14%
CC(=O)c1ccc2c(c1)C1C=CCC1C(C(=O)O)N2 (stereo not given)	14%	10%	4µM*	?
Cc1cc(Cl)ccc1NNC(=O)c1cccs1	-5%	-17%	20µM*	-8%
Oc1cccc(Nc2c3ccccc3nc3ccccc23)c1	-48%	-53%	-6%	10%
CCOc1ccc(/C=C/C(=O)c2cc(Br)ccc(=O)c2O)cc1	-28%	32µM*	?	?
CCc1ccc(/C=C/C(=O)c2cc(Br)ccc(=O)c2O)cc1	-157%	28µM*	-7%	-7%
Oc1cc(O)cc(/C=C/c2ccc(O)c(O)c2)c1	-3%	-28%	7.1µM*	1%
C[C@@H]1Cc2c(O)c(O)cc(O)c2C(=O)O1	-1%	-3%	?	-5%
COc1ccc(OC)c(NC(=O)c2ccc(-c3cccs3)cc2)c1	/	?	28µM*	5%
Cc1[nH]c2ccccc2c1/C=N/Nc1ccccc1[N+](=O)[O-]	/	-32%	32µM*	-10%
CC(=O)c1ccc2c(c1)N(Cc1ccccc1Cl)C(=O)C(C)S2 (stereo not given)	/	/	10%	/
